Experimental data from PubChem BioAssay.
Activity calls are given as the source filed them.

Columns and labels:
[1] = binders of probe aFSTL3 on microarray, primary screen, stem cell growth factor project, biochemical, small-molecule microarray, fluorescence 635/667 (AID 1064); details: higher = more signal;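 also: measures binding of the biotinylated anti-FSTL3 antibody to printed compounds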
[2] = binders from COS7 lysate, DM2A8 probe, primary screen, torsin A project, cell lysate, small-molecule microarray, fluorescence 635/667 (AID 1065); details: higher = more signal, COS7 lysate expressing mutant human TOR1A
[3] = binders of probe aFGF2 on microarray, primary screen, stem cell growth factor project, biochemical, small-molecule microarray, fluorescence 635/667 (AID 1067); details: higher = more signal;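 also: measures binding of biotinylated aFGF2 protein to printed compounds on slides; z-score merges feature fluorescence and signal-to-noise across triplicate slides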
[4] = binders of probe aFGF10 on microarray, primary screen, stem cell growth factor project, biochemical, small-molecule microarray, fluorescence 635/667 (AID 1071); details: higher = more signal;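 also: score merges 667 nm spot intensity and signal to noise from triplicate slides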
[5] = biological target: Neurogenic locus notch homolog protein 2 (Homo sapiens) (UniProt Q04721); assay: Notch2 binders on small-molecule microarrays, primary screen, biochemical, small-molecule microarray, 635 nm fluorescence, stem cell growth factors (AID 1073); details: Notch2 binding, higher = more signal
[6] = biological target: Pro-neuregulin-1, membrane-bound isoform (Homo sapiens) (UniProt Q02297); assay: NRG1 binders on small-molecule microarrays, primary screen, psychiatric disease protein project, biochemical, small-molecule microarray, fluorescence 635/667 (AID 1075); details: NRG1 binding, 635 nm fluorescence, higher = more signal;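 also: score combines 667 nm spot fluorescence with signal to noise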
[7] = system: Neuregulin-1 EGF-like domain; assay: binders of neuregulin-1 EGF-like domain, primary screen, biochemical, small-molecule microarray, 635 nm fluorescence (AID 1081); details: small-molecule microarray binding, higher = more signal;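 also: binding of the protein to compounds printed on small-molecule microarray slides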
[8] = FRG1 promoter luciferase signal modulators, primary screen, FRG1 inhibition for FSHD, cell-based, C2C12 myotubes, firefly/Renilla luciferase, luminescence (AID 1084); details: higher = more signal, called active from +8 up or from −8 down
[9] = binders of probe aFST on microarray, primary screen, stem cell growth factor project, biochemical, small-molecule microarray, fluorescence 635/667 (AID 1086); details: higher = more signal;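 also: score merges 667 nm fluorescence with signal-to-noise of each printed compound spot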
[10] = binders of probe aHhip on microarray, primary screen, stem cell growth factor project, biochemical, small-molecule microarray, fluorescence 635/667 (AID 1087); details: higher = more signal;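 also: score merges spot fluorescence at 667nm with spot signal to noise ratio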
[11] = system: PRMT1 (protein arginine N-methyltransferase 1); assay: PRMT1 binders on small-molecule microarrays, primary screen, biochemical, small-molecule microarray, 635 nm fluorescence (AID 1088); details: small-molecule microarray binding, higher = more signal;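 also: binding of Prmt1 protein to compounds spotted on small-molecule microarray slides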
[12] = yeast growth modulation, basal conditions, primary screen, YJM789 clinical isolate, OD600, 24 h (AID 1089);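 also: growth of clinical yeast isolate S. cerevisiae YJM 789 seeded 1000 cells per well; test concentration not given here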; details: S. cerevisiae YJM789 growth, higher = more signal, called active from +8 up or from −8 down
[13] = fission yeast growth modulation, primary screen, strain 972, OD600, 24 h, no modulator (AID 1090);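 also: basal condition with compound alone and no growth modifier present; test concentration not given here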; details: S. pombe 972 growth, higher = more signal, called active from +8 up or from −8 down
[14] = S. cerevisiae growth modulation with rapamycin, primary screen, strain BY4716, OD600, 96 h (AID 1091); details: higher = more signal, called active from +8 up or from −8 down; also: test concentration not given here
[15] = biological target: Torsin-1A-interacting protein 2 (Homo sapiens) (UniProt Q8NFQ8); assay: LULL1 binders on small-molecule microarray, primary screen, cell lysate, human LULL1 lysate, 635/667 nm fluorescence (AID 1092); details: hLULL1 lysate binding, 635 nm fluorescence, higher = more signal;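 also: probe is lysate of COS7 cells overexpressing human LULL1; score merges per-feature 667 nm fluorescence with signal-to-noise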
[16] = E. coli growth modulation, two-sided OD650, primary screen, E. coli filamentation project, strain DRC41, 24 h (AID 1093); details: OD650, 24 h, higher = more signal, called active from +8 up or from −8 down;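 also: MC1000 strain lacking acrAB efflux and sulA so SOS filamentation is blocked; test concentration not given here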
[17] = small-molecule microarray binders of probe aLefty2, primary screen, biochemical, biotinylated probe, 635/667 nm fluorescence (AID 1094); details: higher = more signal;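 also: score merges spot fluorescence near 667 nm with spot signal-to-noise ratio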
[18] = system: Noggin (protein binding on small-molecule microarray); assay: Noggin binders on small-molecule microarray, primary screen, biochemical, 635/667 nm fluorescence (AID 1095); details: 635 nm fluorescence, higher = more signal;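 also: score merges 667 nm feature fluorescence with signal to noise over triplicate slides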
[19] = biological target: Neurogenic locus notch homolog protein 3 (Homo sapiens) (UniProt Q9UM47); assay: NOTCH3 binders on small-molecule microarray, primary screen, biochemical, 635/667 nm fluorescence (AID 1096); details: NOTCH3 binding, 635 nm fluorescence, higher = more signal
[20] = small-molecule microarray binders of probe aEGFR, primary screen, biochemical, biotinylated probe, 635/667 nm fluorescence (AID 1097); details: higher = more signal;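 also: probe is a biotinylated anti-EGFR antibody binding compounds printed on slides; score combines fluorescence near 667 nm and signal to noise of each spot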

Chain of Torsin-1A-interacting protein 2 (Homo sapiens) (Q8NFQ8 whole entry, looked up): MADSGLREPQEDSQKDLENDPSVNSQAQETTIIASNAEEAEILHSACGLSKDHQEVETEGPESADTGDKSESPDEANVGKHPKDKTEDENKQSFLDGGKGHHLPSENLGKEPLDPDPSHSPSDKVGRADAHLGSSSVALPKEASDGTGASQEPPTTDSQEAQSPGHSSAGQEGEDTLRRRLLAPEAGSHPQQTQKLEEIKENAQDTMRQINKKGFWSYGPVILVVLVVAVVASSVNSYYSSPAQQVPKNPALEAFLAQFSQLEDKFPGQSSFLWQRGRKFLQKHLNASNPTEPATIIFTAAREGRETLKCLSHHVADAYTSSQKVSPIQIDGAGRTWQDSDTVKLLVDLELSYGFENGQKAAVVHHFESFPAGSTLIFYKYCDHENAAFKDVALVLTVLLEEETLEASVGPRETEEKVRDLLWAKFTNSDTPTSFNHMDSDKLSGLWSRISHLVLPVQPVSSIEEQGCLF
Chain of Neurogenic locus notch homolog protein 3 (Homo sapiens) (Q9UM47 whole entry, looked up): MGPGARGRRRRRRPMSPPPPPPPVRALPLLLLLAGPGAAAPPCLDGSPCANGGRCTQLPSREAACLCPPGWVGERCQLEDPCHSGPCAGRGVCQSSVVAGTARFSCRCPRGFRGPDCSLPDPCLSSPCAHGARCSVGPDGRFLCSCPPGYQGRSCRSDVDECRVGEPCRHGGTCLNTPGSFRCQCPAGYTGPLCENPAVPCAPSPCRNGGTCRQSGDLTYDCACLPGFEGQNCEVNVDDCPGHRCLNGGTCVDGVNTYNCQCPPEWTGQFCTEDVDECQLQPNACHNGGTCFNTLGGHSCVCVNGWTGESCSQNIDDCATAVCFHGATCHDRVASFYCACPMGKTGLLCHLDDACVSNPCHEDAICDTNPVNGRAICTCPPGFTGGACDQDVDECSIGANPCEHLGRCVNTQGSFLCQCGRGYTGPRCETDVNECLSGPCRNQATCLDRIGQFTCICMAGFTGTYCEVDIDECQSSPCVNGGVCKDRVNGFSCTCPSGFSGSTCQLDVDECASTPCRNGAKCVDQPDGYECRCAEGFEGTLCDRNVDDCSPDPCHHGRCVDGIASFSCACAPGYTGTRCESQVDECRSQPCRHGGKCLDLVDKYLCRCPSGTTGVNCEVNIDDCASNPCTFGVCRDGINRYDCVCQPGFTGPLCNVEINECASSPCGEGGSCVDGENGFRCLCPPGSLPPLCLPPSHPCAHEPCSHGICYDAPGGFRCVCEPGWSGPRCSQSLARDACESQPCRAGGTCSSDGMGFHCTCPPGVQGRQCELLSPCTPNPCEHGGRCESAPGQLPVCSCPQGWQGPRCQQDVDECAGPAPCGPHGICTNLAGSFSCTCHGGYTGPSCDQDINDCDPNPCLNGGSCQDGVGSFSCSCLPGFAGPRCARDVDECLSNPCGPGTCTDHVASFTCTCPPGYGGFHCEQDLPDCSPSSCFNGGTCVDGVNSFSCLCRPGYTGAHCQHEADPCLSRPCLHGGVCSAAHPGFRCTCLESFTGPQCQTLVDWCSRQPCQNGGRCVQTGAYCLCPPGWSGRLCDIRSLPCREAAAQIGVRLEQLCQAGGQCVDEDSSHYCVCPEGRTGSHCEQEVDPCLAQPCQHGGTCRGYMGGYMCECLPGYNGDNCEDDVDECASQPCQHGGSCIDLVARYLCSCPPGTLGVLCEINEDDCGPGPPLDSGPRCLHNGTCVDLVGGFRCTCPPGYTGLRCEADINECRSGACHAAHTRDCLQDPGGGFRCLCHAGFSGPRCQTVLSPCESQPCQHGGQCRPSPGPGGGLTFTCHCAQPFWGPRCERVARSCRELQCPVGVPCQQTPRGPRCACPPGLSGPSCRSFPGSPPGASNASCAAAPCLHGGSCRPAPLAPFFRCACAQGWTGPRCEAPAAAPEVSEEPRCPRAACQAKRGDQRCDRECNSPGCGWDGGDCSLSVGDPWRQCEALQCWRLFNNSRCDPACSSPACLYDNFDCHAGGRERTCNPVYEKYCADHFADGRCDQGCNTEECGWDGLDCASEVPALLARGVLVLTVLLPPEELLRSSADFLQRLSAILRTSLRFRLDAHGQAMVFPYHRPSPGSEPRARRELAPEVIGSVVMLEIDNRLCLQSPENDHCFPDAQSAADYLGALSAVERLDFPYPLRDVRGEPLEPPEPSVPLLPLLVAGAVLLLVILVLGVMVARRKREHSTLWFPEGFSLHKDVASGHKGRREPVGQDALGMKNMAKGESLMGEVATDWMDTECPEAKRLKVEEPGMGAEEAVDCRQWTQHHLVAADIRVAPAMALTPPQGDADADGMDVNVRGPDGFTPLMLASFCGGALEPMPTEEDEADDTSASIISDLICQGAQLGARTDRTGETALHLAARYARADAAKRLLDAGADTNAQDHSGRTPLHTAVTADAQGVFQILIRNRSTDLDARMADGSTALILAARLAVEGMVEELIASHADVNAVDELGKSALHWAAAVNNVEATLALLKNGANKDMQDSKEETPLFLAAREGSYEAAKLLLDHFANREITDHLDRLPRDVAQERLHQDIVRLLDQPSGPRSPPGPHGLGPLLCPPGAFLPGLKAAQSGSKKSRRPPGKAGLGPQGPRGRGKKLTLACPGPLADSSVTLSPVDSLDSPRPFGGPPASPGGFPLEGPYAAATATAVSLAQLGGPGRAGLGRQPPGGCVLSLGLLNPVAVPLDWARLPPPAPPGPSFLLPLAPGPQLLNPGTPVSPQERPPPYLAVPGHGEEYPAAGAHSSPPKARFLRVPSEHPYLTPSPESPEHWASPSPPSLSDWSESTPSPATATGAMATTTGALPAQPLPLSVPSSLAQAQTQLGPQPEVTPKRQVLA
Chain of Pro-neuregulin-1, membrane-bound isoform (Homo sapiens) (Q02297 whole entry, looked up, the tested form may be a part, canonical isoform): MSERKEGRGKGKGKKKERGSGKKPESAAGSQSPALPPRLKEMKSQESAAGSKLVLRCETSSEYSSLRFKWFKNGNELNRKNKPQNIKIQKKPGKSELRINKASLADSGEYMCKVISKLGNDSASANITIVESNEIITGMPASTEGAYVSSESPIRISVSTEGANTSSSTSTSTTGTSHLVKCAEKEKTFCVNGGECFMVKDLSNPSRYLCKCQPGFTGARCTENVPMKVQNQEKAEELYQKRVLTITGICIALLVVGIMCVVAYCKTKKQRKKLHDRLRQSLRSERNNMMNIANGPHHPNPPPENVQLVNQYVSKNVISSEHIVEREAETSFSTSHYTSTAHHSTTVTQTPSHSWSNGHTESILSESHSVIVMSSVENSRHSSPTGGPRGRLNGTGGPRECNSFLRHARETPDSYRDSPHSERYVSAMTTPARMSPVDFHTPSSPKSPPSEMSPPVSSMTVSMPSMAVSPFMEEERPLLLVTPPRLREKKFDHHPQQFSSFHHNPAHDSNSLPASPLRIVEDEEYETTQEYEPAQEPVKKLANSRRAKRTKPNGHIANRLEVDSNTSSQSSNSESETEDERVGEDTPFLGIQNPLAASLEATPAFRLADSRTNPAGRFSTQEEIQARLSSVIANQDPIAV

| Structure (SMILES) | composite z-score [1] | composite z-score [2] | composite z-score [3] | composite z-score [4] | composite z-score [5] | composite z-score [6] | composite z-score [7] | z-score [8] | composite z-score [9] | composite z-score [10] | composite z-score [11] | z-score [12] | z-score [13] | z-score [14] | composite z-score [15] | z-score [16] | composite z-score [17] | composite z-score [18] | composite z-score [19] | composite z-score [20] |
| --- | --- | --- | --- | --- | --- | --- | --- | --- | --- | --- | --- | --- | --- | --- | --- | --- | --- | --- | --- | --- |
| O=C1O[C@H](Cc2ccccc2)[C@@H]2[C@H]3C=CCCC=C3CN2[C@H]1Cc1ccc(O)cc1 | -0.117 | -0.0933 | -0.0692 | -0.026 | -0.562 | -0.465 | 0.0706 | 0.0201 (inactive) | 0.142 | 0.0976 | -1.14 | -0.055 (inactive) | -1.54 (inactive) | -0.621 (inactive) | -0.145 | 0.222 (inactive) | -0.0591 | -0.0371 | -0.268 | -0.0958 |
| C=C(CCCC)/C(=C/C[C@@H](OC(C)=O)c1ccc(CO)o1)c1cnc2ccccc2c1 | -0.593 | 0.361 | -0.0744 | 1.14 | 1.31 | 1.31 | 1.28 | -0.16 (inactive) | 0.128 | -0.179 | 1.54 | 1.5 (inactive) | -0.57 (inactive) | 0.824 (inactive) | 1.92 | 0.688 (inactive) | -0.11 | 1.57 | 1.11 | -0.0007 |
| COc1cc(CO)cc(I)c1O[C@H]1C=C(C(=O)NCCO)C[C@@H]2O[C@H]12 | 0.167 | 0.622 | -0.111 | 0.251 | 0.864 | 0.366 | 1.46 | -1.44 (inactive) | 0.164 | -0.199 | 1.56 | 0.111 (inactive) | -6.47 (inactive) | -1.42 (inactive) | 2.63 | -0.0097 (inactive) | 0.17 | 2.32 | 1.07 | 0.0018 |
